Unmarked numbers belong to inactive results. Inconclusive results are not listed. Activity calls are given as the source filed them. Calls come from the whole dose curve; as a rule, active = well fitted curve in the direction sought with a large enough effect; inconclusive = small, poorly fitted or top-dose-only effect, or another doubt; inactive = no such curve, though single readings can be large; an effect the other way counts as inactive or inconclusive.

The nature of assay [1]: Primary qHTS for inhibitors of nuclear receptor binding SET domain protein 2 (NSD2) in an RCH-ACV wild type WT cells (2C) (AID 1645877). Note: nearly all actives have a fitted effect of over 70% in size. Note: potency is the fitted concentration of half-maximal effect.
The target in assay [2] is Glutathione peroxidase 1 (Homo sapiens) (UniProt P07203). The assay can be described thus: Primary qHTS Assay for Inhibitors of Recombinant Selenoprotein Glutathione Peroxidase 1 (GPX1) (AID 1845191). Note: nearly all actives have a fitted effect of over 65% in size. An outline of the steps:
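NADPH consumption tracked by fluorescence at 340/450 nm between t=0 and t=15 min, room temperature. Final mix: 10 nM GPX1, 100 nM glutathione reductase, 1 mM GSH, 0.5 mM NADPH, 0.5 mM cumene hydroperoxide, 0.01% BSA; 30 min compound–enzyme preincubation.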

Assay [3] deals with Phospholipid hydroperoxide glutathione peroxidase GPX4 (Homo sapiens) (UniProt P36969). The assay can be described thus: Primary qHTS Assay for Inhibitors of Recombinant Selenoprotein Glutathione Peroxidase 4 (GPX4) (AID 1845192). Note: nearly all actives have a fitted effect of over 65% in size. In outline:
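NADPH consumption followed by fluorescence at 340/450 nm, t=0 and after 15 min at room temperature. Reaction started with cumene hydroperoxide (0.5 mM final) after 30 min compound–GPX4 preincubation; final 200 nM GPX4, 100 nM GR, 1 mM GSH, 0.5 mM NADPH.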

For assay [4], the target named is Luciferin 4-monooxygenase (Photinus pyralis) (UniProt P08659). The experiment in a line: Primary firefly luciferase (FLuc) qHTS assay for identification of artifact compounds. (AID 1845220). Note: nearly all actives have a fitted effect of over 60% in size. An outline of the steps:
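Compounds sat 15 min at room temperature with 10 uM luciferin and 10 uM ATP (pH 7.6 Tris acetate). Firefly luciferase (10 nM final) was then added, and luminescence was read 5 min later. Data normalized to no-enzyme and DMSO controls were Hill-fitted.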

Assay [5] is described as follows: Primary fluorescence-based thiol-reactive (MSTI) qHTS assay for identification of artifact compounds. (AID 1845221). Note: nearly all actives have a fitted effect of over 65% in size. Note: potency is the fitted concentration of half-maximal effect. In outline: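 Probe: MSTI 4 uM, PBS pH 7.4, 2% DMSO. Incubation 1 h, RT, light-protected. Readout fluorescence 525/598 nm.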
The subject of assay [6] is Nanoluciferase (engineered Oplophorus gracilirostris luciferase). The experiment in a line: Primary Nanoluciferase (NLuc) qHTS assay for identification of artifact compounds. (AID 1845222). Note: series mostly up to about 54 µM. An outline of the steps:
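Luminescence from secreted NLuc (filtered, 1:55-diluted S16 cell medium) read 5 min after Nano-Glo substrate; compounds preincubated 15 min, RT. Hill fits of inhibition normalized to DMSO and no-enzyme.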

A short description of assay [7]: Primary redox qHTS assay for identification of artifact compounds. (AID 1845223). An outline of the steps:
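Redox-cycling detection via DTT (250 uM final) oxidation coupled to Amplex Red (25 uM)/HRP (250 mU/mL) in HBSS. 15 min preincubation plus 30 min after DTT, room temperature. Ex/Em 525/598 nm; 4-parameter Hill fit against DMSO and 10 uM DA3003.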

Sequence of Phospholipid hydroperoxide glutathione peroxidase GPX4 (Homo sapiens) (P36969 whole entry, looked up): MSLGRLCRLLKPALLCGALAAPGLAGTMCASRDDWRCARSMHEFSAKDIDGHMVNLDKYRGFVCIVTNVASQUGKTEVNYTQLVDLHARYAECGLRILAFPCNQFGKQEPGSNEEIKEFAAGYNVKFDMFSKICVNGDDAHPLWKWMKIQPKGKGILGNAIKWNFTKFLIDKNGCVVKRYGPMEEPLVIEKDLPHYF
Sequence of Glutathione peroxidase 1 (Homo sapiens) (P07203 whole entry, looked up): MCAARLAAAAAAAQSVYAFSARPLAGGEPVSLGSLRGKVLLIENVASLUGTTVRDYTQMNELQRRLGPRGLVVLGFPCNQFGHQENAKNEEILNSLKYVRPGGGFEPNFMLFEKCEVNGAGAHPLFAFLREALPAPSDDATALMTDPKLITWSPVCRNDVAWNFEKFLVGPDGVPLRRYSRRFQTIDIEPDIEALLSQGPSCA

In the case of `COc1ccc2[nH]c3c(-c4cccc5ccccc45)nccc3c2c1`, the Potency in assay [1] was 578 nM (active). For the same compound, the Potency entry in assay [2], in assay [3], in assay [4], in assay [5], in assay [6] and in assay [7] was “inactive” throughout.

For `CC(C)(C)OC(=O)N1CCC(OCc2nc(-c3ccncc3)no2)CC1`, the Potency entry in assay [1], in assay [2], in assay [3], in assay [4], in assay [5] and in assay [6] was “inactive” in each case. Also, in assay [7], the Potency entry is “inactive”.

Take `CC1=CC(=O)CC(C)(C)[C@H]1/C=C/C(CO)O[C@@H]1O[C@H](CO)[C@@H](O)[C@H](O)[C@H]1O` (stereo partly drawn): the Potency entry in assay [1], in assay [2], in assay [3], in assay [4], in assay [6] and in assay [7] was “inactive” in each case. Also, the Potency in assay [5] is 11700 nM (active).

In the case of `CC1=CC2/C=C(\C)CC[C@@H](O)[C@@H](O)[C@@H]3O[C@@H]3C(=O)[C@]23C(=O)N[C@@H](CC(C)C)[C@@H]3[C@@H]1C` (stereo partly drawn), the Potency entry in assay [1], in assay [2], in assay [3], in assay [4], in assay [5] and in assay [6] was “inactive” in each case. In assay [7], the Potency entry was “inactive”.

With `CC1=CCC(C(C)(C)O[C@@H]2O[C@H](CO[C@@H]3O[C@@H](C)[C@H](O)[C@@H](O)[C@H]3O)[C@@H](O)[C@H](O)[C@H]2O)CC1` (stereo partly drawn), the Potency result in assay [1], in assay [2], in assay [3], in assay [4], in assay [5] and in assay [6] was “inactive” each time. In addition, the Potency result in assay [7] is “inactive”.

`CC(=O)O[C@H]1CC[C@@]2(C)C(CC[C@@H](C)[C@]23Cc2c(O)cc4c(c2O3)CN([C@@H](CCC(=O)O)C(=O)O)C4=O)C1(C)C` (stereo partly drawn): the Potency entry in assay [1], in assay [2], in assay [3], in assay [4], in assay [5] and in assay [6] was “inactive” in each case. Moreover, the Potency result in assay [7] is “inactive”.

As to `C[C@H](NC(c1cccc2[nH]c(=O)c(=O)[nH]c12)P(=O)(O)O)c1ccc(Br)cc1` (stereo partly drawn), the Potency result in assay [1], in assay [2], in assay [3], in assay [4], in assay [5] and in assay [6] was “inactive” each time. In addition, the Potency entry in assay [7] was “inactive”.

As to `c1ccc(-c2ncc(CN3CCN(c4ncccn4)CC3)[nH]2)cc1`, the Potency result in assay [1], in assay [2], in assay [3], in assay [4], in assay [5] and in assay [6] was “inactive” each time. Also, in assay [7], the Potency result is “inactive”.

Turning to `Nc1ncnc2c1nc(N)n2[C@@H]1O[C@H](CO)[C@@H](O)[C@H]1O`, in assay [1], the Potency is 649 nM (active). For the same compound, the Potency entry in assay [2], in assay [3], in assay [4], in assay [5], in assay [6] and in assay [7] was “inactive” throughout.

For the compound `COc1ncc2cc(C(=O)Nc3cc(C(=O)NCc4cccc(Cl)c4)ccc3Cl)c(=O)[nH]c2n1`, the Potency in assay [1] is 5800 nM (active). The Potency result in assay [2], in assay [3], in assay [4], in assay [5], in assay [6] and in assay [7] was “inactive” in each case.

Take `COCCOc1cnc2ccn([C@H](C)c3nnc4c(F)cc(-c5cnn(C)c5)cn34)c(=O)c2c1`: the Potency result in assay [1], in assay [2], in assay [3], in assay [4], in assay [5] and in assay [6] was “inactive” in each case.

Consider `C=C(C)C(=O)O[C@H]1C[C@@](C)(O)C(=O)CC(O)/C(C)=C\[C@H]2OC(=O)C(=C)[C@H]12` (stereo partly drawn), for which the Potency in assay [1] was 1270 nM (active); in assay [5], 2930 nM (active). The Potency result in assay [2], in assay [3], in assay [4], in assay [6] and in assay [7] was “inactive” in each case.

As for `CC(=O)N1CCc2ccc(O)c(OC3OC(COC4OCC(O)(CO)C4O)C(O)C(O)C3O)c2C1Cc1ccc(O)cc1` (stereo not drawn), the Potency entry in assay [1], in assay [2], in assay [3], in assay [4], in assay [5] and in assay [6] was “inactive” throughout. In assay [7], the Potency entry is “inactive”.

Take `CC1(O)CCCC2(C)C1CCC13CC(CO)C(CCC12)C3` (stereo not drawn): the Potency result in assay [1], in assay [2], in assay [3], in assay [4], in assay [5] and in assay [6] was “inactive” throughout. The Potency result in assay [7] was “inactive”.

As to `O=C(CC1C(=O)Nc2ccccc21)OC[C@H]1O[C@@H](OCCc2ccc(O)cc2)[C@H](O)[C@@H](O)[C@@H]1O` (stereo partly drawn), the Potency entry in assay [1], in assay [2], in assay [3], in assay [4], in assay [6] and in assay [7] was “inactive” throughout. Besides, the Potency in assay [5] was 9220 nM (active).

With `COC(=O)C1(C)CCC2(C(=O)O)CCC3(C)C(=CCC4C5(C)CC(O)C(OC6OCC(O)C(O)C6O)C(C)(CO)C5CCC43C)C2C1` (stereo not drawn), the Potency result in assay [1], in assay [2], in assay [3], in assay [4], in assay [5] and in assay [6] was “inactive” each time. Moreover, in assay [7], the Potency result is “inactive”.

As for `COc1cc(O)cc(C)c1C(=O)O[C@H]1[C@@H](OC(C)=O)[C@H](n2ccc(=O)[nH]c2=O)O[C@@H]1CO`, the Potency entry in assay [1], in assay [2], in assay [3], in assay [4], in assay [5] and in assay [6] was “inactive” each time. In assay [7], the Potency result was “inactive”.
